# Source: publication PMC7862700, “An all-to-all approach to the identification of sequence-specific readers for epigenetic DNA modifications on cytosine”
# What was measured:
# Test in all cases: DAPPL (digital affinity profiling via proximity ligation, sequencing); 10 mM Tris-HCl pH 7.5, 50 mM NaCl, 1 mM DTT, 4% glycerol, room temperature, 30 min; GST-TFs on glutathione beads, 16-mer random dsDNA library, 0.1% formaldehyde crosslink after washing; high values mean tight binding
# FLI1 = target: T1, FLI1 (Homo sapiens, UniProt Q01543 1-452); conditions: protein: recombinant; tags: N-terminal GST; dsDNA, one strand shown
# T1 sequence: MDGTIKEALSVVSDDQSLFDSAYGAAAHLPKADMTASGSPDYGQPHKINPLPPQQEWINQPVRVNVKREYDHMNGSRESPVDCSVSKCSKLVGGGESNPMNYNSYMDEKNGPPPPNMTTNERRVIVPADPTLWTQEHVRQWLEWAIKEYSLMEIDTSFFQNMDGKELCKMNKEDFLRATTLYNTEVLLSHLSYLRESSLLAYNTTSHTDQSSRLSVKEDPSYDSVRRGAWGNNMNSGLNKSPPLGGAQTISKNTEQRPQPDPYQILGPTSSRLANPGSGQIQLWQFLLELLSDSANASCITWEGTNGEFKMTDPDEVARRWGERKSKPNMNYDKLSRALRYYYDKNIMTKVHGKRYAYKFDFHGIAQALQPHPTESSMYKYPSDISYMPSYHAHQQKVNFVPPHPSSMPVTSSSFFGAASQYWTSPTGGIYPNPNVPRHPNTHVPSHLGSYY
# Summary of the method: (§1)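 A tag-only sample was pooled with DNA-barcoded human transcription factors that had been expressed in yeast as GST fusions and captured on glutathione beads. The pools were incubated for 30 min at room temperature with 200 nmole of a random double-stranded 16-mer DNA library in Tris/NaCl/DTT/glycerol buffer, then washed, crosslinked with 0.1% formaldehyde, proximity-ligated (BsaI/T4 ligase, 1 h, 37 °C), PCR-amplified and sequenced on an Illumina NextSeq500. Binding signal is each hexamer's read frequency for a factor divided by its frequency for the tag-only sample.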
# ELK1 = target: T2, ELK1 (Homo sapiens, UniProt P19419 1-428); conditions: protein: recombinant; tags: N-terminal GST; dsDNA, one strand shown
# T2 sequence: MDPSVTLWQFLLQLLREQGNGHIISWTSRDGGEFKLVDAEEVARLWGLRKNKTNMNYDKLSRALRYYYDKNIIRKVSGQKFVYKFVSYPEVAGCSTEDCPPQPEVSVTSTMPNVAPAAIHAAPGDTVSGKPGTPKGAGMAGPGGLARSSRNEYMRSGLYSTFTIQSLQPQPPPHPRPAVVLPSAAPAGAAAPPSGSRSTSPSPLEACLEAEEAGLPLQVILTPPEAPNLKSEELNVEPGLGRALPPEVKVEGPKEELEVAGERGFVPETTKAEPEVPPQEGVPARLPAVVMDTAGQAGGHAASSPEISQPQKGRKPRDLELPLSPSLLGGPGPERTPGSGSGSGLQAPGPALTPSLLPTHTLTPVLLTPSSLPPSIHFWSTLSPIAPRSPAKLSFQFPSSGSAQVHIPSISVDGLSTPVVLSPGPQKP
# Summary of the method: as §1
# GABPA = target: T3, GABPA (Homo sapiens, UniProt Q06546 1-454); conditions: protein: recombinant; tags: N-terminal GST; dsDNA, one strand shown
# T3 sequence: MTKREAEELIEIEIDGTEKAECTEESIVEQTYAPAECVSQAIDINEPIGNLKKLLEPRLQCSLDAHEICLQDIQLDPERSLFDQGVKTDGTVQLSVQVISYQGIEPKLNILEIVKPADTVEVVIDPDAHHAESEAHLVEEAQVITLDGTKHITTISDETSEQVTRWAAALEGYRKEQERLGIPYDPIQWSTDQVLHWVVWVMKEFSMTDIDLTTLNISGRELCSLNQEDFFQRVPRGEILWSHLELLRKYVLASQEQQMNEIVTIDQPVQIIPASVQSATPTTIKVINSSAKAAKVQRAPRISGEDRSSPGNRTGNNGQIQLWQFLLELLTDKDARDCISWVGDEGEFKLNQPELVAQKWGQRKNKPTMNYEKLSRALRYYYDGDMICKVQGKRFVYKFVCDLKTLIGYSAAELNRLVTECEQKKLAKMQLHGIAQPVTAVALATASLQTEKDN
# Summary of the method: as §1
# ERG = target: T4, ERG (Homo sapiens, UniProt P11308 1-479); conditions: protein: recombinant; tags: N-terminal GST; dsDNA, one strand shown
# T4 sequence: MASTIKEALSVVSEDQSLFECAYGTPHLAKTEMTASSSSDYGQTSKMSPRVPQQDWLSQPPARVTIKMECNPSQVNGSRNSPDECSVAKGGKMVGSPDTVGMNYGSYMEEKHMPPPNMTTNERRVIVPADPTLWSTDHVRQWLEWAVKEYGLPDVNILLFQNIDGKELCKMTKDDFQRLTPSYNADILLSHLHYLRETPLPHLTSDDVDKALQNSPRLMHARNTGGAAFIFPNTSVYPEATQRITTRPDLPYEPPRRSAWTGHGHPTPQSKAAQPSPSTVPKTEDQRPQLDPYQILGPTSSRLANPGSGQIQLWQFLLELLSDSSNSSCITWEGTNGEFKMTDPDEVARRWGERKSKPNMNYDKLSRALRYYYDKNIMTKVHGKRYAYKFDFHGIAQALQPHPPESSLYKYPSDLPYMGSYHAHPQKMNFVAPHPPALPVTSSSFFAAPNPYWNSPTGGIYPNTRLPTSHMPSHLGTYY
# Summary of the method: as §1
# ELF1 = ELF1 (Homo sapiens, UniProt P32519 1-619); conditions: protein: recombinant; tags: N-terminal GST; dsDNA, one strand shown
# ELF1, sequence (P32519 whole entry): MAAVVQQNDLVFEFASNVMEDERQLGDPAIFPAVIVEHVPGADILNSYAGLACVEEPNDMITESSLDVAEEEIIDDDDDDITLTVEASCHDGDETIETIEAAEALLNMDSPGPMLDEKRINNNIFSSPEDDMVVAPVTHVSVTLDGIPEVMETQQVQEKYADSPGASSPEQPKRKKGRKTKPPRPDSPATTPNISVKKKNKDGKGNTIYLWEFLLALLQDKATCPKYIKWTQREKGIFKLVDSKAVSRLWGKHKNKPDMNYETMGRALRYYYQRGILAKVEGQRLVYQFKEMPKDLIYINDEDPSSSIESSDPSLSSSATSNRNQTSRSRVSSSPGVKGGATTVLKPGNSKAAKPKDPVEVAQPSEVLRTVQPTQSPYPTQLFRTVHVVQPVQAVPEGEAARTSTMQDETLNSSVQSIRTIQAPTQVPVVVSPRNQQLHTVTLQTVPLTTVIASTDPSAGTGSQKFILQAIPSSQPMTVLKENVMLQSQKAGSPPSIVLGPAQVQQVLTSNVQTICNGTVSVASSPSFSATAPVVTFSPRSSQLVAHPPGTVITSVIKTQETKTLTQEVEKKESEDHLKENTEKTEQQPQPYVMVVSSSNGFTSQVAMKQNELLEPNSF
# Summary of the method: as §1
# EHF = target: T5, EHF (Homo sapiens, UniProt Q9NZC4 1-300); conditions: protein: recombinant; tags: N-terminal GST; dsDNA, one strand shown
# T5 sequence: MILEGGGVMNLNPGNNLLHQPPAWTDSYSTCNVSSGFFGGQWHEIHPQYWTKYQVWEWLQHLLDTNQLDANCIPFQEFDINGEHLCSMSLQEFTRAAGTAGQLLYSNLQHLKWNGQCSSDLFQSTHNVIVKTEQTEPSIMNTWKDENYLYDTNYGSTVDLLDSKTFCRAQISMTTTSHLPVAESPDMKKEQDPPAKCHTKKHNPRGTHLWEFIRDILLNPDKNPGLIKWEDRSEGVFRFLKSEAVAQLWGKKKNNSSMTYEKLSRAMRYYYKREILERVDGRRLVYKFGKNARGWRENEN
# Summary of the method: as §1
# SPI1 = SPI1 (Homo sapiens, UniProt P17947 1-270); conditions: protein: recombinant; tags: N-terminal GST; dsDNA, one strand shown
# Summary of the method: as §1
# SPIB = SPIB (Homo sapiens, UniProt Q01892 1-262); conditions: protein: recombinant; tags: N-terminal GST; dsDNA, one strand shown
# SPIB, sequence (Q01892 whole entry): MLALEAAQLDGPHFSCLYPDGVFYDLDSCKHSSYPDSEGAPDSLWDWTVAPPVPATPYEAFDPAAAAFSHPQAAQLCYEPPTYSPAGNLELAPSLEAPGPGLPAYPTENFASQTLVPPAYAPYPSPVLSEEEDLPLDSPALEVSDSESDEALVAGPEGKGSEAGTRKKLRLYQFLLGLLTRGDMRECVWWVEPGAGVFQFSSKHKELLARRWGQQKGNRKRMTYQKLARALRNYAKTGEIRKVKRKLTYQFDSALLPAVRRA
# Summary of the method: as §1
# ELK3 = target: T6, ELK3 (Homo sapiens, UniProt P41970 1-407); conditions: protein: recombinant; tags: N-terminal GST; dsDNA, one strand shown
# T6 sequence: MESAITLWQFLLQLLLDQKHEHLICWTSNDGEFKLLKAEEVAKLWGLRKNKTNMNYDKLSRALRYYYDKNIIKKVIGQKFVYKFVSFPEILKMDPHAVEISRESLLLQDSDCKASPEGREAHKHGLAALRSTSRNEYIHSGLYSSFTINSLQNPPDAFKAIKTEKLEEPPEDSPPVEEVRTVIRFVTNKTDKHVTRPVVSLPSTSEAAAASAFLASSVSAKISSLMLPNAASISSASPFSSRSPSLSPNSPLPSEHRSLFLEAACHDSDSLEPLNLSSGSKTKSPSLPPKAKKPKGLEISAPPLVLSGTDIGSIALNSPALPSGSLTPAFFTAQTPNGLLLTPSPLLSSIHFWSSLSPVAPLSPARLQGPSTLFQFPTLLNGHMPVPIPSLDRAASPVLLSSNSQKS
# Summary of the method: as §1
# FEV = target: T7, FEV (Homo sapiens, UniProt Q99581 1-238); conditions: protein: recombinant; tags: N-terminal GST; dsDNA, one strand shown
# T7 sequence: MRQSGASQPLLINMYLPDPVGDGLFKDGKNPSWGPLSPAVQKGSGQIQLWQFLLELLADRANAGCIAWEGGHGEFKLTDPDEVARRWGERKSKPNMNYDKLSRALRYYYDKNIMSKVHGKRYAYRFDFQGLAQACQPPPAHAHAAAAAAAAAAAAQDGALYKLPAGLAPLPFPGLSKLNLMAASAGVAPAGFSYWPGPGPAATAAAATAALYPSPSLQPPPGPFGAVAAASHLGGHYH
# Summary of the method: as §1
# ETV5 = ETV5 (Homo sapiens, UniProt P41161 1-510); conditions: protein: recombinant; tags: N-terminal GST; dsDNA, one strand shown
# ETV5, sequence (P41161 whole entry): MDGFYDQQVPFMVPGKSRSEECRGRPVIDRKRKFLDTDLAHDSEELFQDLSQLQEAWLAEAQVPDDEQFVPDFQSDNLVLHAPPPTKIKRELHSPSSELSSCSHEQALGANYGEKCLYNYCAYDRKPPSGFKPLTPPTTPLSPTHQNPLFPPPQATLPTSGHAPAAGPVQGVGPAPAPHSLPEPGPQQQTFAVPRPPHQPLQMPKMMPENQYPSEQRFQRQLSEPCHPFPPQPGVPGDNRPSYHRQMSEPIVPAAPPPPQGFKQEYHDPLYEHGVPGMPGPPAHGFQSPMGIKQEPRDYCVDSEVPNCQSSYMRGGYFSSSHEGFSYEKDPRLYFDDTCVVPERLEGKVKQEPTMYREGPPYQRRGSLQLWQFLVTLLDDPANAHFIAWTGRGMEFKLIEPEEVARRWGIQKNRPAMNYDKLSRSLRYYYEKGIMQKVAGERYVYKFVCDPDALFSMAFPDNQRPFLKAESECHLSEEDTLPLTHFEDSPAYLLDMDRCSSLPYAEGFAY
# Summary of the method: as §1
# HSF1 = HSF1 (Homo sapiens, UniProt Q00613 1-529); conditions: protein: recombinant; tags: N-terminal GST; chain copies: 3; dsDNA, one strand shown
# HSF1, sequence (Q00613 whole entry): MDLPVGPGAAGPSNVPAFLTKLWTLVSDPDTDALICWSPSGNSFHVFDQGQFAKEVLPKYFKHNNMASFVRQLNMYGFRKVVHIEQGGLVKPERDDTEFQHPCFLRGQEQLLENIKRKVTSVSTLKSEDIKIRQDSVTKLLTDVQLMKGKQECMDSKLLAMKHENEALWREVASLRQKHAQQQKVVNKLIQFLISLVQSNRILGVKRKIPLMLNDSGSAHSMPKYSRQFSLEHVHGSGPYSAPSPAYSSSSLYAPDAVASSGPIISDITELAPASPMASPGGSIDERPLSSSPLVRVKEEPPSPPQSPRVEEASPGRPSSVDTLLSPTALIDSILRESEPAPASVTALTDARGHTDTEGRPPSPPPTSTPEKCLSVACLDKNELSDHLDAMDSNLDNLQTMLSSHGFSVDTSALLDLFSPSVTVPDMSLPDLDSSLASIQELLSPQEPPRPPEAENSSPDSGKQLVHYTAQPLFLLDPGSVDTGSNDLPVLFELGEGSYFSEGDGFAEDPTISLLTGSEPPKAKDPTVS
# Summary of the method: as §1
# SPIC = target: T8, SPIC (Homo sapiens, UniProt Q8N5J4 1-248); conditions: protein: recombinant; tags: N-terminal GST; dsDNA, one strand shown
# T8 sequence: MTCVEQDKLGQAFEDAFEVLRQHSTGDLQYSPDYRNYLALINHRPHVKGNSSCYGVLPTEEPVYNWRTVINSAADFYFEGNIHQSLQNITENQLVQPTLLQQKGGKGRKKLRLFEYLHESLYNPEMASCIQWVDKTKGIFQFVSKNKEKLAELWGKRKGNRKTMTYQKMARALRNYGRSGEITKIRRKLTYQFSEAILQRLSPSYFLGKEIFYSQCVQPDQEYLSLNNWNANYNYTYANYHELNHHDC
# Summary of the method: as §1
# ELF4 = ELF4 (Homo sapiens, UniProt Q99607 1-663); conditions: protein: recombinant; tags: N-terminal GST; dsDNA, one strand shown
# ELF4, sequence (Q99607 whole entry): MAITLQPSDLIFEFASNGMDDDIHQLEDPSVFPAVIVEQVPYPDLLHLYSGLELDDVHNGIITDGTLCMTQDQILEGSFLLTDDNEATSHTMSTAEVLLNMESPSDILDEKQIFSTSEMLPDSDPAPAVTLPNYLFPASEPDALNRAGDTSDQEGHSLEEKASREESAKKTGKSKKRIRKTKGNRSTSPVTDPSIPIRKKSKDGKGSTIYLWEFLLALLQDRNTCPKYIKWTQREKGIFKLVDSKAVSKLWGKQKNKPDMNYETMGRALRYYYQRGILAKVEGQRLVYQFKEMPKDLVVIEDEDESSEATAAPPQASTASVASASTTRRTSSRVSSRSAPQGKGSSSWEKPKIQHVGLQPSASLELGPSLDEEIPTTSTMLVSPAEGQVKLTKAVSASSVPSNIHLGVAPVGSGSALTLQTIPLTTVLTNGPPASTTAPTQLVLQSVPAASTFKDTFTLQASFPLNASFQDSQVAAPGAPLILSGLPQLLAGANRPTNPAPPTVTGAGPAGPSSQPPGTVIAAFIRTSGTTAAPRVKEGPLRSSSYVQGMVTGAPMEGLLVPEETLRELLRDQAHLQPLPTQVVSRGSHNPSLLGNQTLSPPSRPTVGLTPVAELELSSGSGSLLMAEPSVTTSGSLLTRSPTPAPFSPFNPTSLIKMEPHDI
# Summary of the method: as §1
# ELK4 = target: T9, ELK4 (Homo sapiens, UniProt P28324-2 1-405); conditions: protein: recombinant; tags: N-terminal GST; dsDNA, one strand shown
# T9 sequence: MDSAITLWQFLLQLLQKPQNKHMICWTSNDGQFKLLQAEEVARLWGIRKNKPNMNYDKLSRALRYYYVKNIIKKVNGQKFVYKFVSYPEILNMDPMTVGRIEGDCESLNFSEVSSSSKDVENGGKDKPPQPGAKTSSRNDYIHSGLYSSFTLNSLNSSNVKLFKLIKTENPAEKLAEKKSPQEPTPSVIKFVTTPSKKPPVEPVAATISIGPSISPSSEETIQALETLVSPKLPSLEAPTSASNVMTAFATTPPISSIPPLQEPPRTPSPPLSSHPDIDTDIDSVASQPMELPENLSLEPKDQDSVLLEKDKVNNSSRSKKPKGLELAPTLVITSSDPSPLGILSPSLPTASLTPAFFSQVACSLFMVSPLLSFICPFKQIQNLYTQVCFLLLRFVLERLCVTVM
# Summary of the method: as §1
# ETV2 = target: T10, ETV2 (Homo sapiens, UniProt O00321 1-342); conditions: protein: recombinant; tags: N-terminal GST; dsDNA, one strand shown
# T10 sequence: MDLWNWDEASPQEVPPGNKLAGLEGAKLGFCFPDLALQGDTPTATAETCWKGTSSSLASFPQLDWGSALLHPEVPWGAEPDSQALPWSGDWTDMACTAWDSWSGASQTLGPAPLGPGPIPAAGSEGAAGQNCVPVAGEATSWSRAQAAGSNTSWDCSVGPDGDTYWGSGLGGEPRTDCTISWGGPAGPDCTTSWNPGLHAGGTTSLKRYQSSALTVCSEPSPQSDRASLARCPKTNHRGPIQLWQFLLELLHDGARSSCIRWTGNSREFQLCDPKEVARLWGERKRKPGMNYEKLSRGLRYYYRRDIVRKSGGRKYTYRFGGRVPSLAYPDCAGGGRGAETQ
# Summary of the method: as §1
# ELF3 = target: T11, ELF3 (Homo sapiens, UniProt P78545 1-371); conditions: protein: recombinant; tags: N-terminal GST; dsDNA, one strand shown
# T11 sequence: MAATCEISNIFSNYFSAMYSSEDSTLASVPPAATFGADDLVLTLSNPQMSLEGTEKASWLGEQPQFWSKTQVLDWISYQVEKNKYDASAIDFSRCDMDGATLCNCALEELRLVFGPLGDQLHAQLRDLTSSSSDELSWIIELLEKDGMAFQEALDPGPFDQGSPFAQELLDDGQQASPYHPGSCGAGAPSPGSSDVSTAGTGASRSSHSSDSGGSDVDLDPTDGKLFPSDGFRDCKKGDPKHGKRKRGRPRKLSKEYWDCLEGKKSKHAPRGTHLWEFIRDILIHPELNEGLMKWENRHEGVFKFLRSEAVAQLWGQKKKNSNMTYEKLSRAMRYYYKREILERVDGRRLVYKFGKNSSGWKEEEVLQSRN
# Summary of the method: as §1
# CRX = CRX (Homo sapiens, UniProt O43186 1-299); conditions: protein: recombinant; tags: N-terminal GST; dsDNA, one strand shown
# CRX, sequence (O43186 whole entry): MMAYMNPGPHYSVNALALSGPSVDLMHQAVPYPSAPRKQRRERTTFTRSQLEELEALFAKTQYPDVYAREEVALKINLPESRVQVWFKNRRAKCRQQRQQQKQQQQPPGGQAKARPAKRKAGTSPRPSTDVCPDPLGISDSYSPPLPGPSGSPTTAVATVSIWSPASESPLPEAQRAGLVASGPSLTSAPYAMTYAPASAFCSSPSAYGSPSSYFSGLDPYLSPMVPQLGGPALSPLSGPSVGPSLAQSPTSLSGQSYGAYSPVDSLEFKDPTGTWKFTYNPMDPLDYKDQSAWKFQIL
# Summary of the method: as §1
# ETV1 = ETV1 (Homo sapiens, UniProt P50549 1-477); conditions: protein: recombinant; tags: N-terminal GST; dsDNA, one strand shown
# ETV1, sequence (P50549 whole entry): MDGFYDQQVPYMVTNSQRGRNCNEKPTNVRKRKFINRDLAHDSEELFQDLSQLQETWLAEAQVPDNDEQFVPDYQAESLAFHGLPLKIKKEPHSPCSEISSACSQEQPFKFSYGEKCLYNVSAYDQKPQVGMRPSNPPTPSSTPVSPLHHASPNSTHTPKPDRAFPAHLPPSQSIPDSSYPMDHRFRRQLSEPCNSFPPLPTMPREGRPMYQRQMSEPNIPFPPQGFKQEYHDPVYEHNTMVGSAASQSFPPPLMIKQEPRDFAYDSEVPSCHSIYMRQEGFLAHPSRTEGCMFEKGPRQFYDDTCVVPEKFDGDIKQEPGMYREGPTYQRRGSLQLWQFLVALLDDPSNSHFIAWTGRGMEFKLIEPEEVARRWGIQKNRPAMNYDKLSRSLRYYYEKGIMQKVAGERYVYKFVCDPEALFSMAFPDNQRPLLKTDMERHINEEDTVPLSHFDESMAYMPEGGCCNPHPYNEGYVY
# Summary of the method: as §1
sequence,measurement,setting,value
AAATGA,binding signal,FLI1,"1.23 fold enrichment (6-mer frequency, TF over GST control)"
same,binding signal,ELK1,"1.32 fold enrichment (6-mer frequency, TF over GST control)"
same,binding signal,GABPA,"1.26 fold enrichment (6-mer frequency, TF over GST control)"
same,binding signal,ERG,"1.3 fold enrichment (6-mer frequency, TF over GST control)"
same,binding signal,ELF1,"1.26 fold enrichment (6-mer frequency, TF over GST control)"
same,binding signal,EHF,"1.23 fold enrichment (6-mer frequency, TF over GST control)"
same,binding signal,SPI1,"1.45 fold enrichment (6-mer frequency, TF over GST control)"
same,binding signal,SPIB,"1.37 fold enrichment (6-mer frequency, TF over GST control)"
same,binding signal,ELK3,"1.26 fold enrichment (6-mer frequency, TF over GST control)"
same,binding signal,FEV,"1.26 fold enrichment (6-mer frequency, TF over GST control)"
same,binding signal,ETV5,"1.32 fold enrichment (6-mer frequency, TF over GST control)"
same,binding signal,HSF1,"1.12 fold enrichment (6-mer frequency, TF over GST control)"
same,binding signal,SPIC,"1.54 fold enrichment (6-mer frequency, TF over GST control)"
same,binding signal,ELF4,"1.29 fold enrichment (6-mer frequency, TF over GST control)"
same,binding signal,ELK4,"1.29 fold enrichment (6-mer frequency, TF over GST control)"
same,binding signal,ETV2,"1.36 fold enrichment (6-mer frequency, TF over GST control)"
same,binding signal,ELF3,"1.41 fold enrichment (6-mer frequency, TF over GST control)"
same,binding signal,CRX,"1.16 fold enrichment (6-mer frequency, TF over GST control)"
same,binding signal,ETV1,"1.29 fold enrichment (6-mer frequency, TF over GST control)"
